Test results reported in PubChem BioAssay AID1347165 (National Center for Advancing Translational Sciences (NCATS), 2019).
Hit rate of the full screen: of about 220,000 compounds, about 5,700 (2.6%) were called active. Not shown: some 18% with an inconclusive outcome. Calls follow the shape of the dose curve; as a rule, active = well fitted inhibition curve with a large enough effect; inconclusive = small, poorly fitted or top-dose-only effect; inactive = no such curve, though single readings can be large or run the other way. For the sample, actives were picked, then their nearest neighbours and some compounds at random.

Target: Lysine-specific demethylase 5B (Homo sapiens) (UniProt Q9UGL1)
Sequence (Q9UGL1 whole entry, looked up): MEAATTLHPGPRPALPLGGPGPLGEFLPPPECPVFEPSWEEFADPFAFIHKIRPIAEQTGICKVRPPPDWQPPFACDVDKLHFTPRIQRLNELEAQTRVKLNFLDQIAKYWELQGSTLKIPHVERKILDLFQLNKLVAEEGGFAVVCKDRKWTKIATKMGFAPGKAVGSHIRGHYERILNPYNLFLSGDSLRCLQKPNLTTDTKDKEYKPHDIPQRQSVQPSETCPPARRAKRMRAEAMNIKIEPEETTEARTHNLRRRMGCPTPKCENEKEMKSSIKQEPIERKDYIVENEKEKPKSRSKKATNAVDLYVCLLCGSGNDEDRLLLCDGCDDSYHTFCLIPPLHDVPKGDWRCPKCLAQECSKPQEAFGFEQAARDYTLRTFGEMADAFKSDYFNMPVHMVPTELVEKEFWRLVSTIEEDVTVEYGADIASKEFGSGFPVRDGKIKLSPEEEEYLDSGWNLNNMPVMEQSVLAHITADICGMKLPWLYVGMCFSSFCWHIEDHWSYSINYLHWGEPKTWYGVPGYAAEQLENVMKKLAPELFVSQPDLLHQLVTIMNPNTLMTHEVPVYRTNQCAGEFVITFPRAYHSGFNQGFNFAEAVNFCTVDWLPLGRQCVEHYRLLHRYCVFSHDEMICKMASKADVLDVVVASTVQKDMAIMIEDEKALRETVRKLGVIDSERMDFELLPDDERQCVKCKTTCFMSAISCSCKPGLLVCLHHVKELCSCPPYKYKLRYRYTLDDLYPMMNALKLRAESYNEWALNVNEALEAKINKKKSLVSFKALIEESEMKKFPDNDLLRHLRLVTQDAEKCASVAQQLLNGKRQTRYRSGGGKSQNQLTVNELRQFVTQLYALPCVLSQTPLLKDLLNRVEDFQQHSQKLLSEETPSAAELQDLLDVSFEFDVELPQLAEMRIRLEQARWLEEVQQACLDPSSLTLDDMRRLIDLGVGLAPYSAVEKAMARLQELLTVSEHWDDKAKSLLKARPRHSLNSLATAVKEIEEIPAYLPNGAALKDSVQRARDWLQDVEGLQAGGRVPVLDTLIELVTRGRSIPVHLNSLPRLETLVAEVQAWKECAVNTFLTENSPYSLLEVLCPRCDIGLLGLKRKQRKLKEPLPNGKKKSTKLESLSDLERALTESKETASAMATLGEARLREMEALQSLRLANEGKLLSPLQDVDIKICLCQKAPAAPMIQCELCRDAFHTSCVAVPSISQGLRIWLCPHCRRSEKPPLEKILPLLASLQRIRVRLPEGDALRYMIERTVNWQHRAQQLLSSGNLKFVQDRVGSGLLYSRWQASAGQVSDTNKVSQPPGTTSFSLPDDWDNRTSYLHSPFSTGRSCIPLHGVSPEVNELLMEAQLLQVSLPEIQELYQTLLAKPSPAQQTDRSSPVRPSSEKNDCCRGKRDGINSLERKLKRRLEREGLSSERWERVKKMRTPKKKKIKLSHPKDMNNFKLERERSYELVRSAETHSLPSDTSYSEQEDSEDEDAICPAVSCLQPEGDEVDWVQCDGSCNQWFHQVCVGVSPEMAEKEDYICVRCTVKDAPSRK
Assay: Primary screen for KDM5B Histone Demethylases FDH-coupled qHTS; also: nearly all actives have a fitted effect of over 70% in size; as to activity change, negative = inhibition: 0% is about no effect
Conditions: FDH-coupled NADH fluorescence (FDH is formaldehyde dehydrogenase); series mostly up to 57.7 µM; activity change, negative = inhibition: at the top concentration
Method in brief: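 Here, H3K4me3 peptide (12.5 µM in substrate mix) is demethylated by KDM5BΔAP, 200 nM final, after 10 min compound exposure. Formaldehyde product is coupled through FDH (0.25 U/mL in mix) to NADH fluorescence; 30-min ΔRFU feeds dose-response curves.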
Potency is read from the fitted curve at half-maximal effect.

| SMILES | activity change, negative = inhibition | Potency |
| --- | --- | --- |
| Cc1cccc(NN)c1C | 13.4% (inactive) | – |
| CC(C)NC(=O)C1(CCO)CC12CCOCC2 (stereo unspecified) | -10.3% (inactive) | – |
| COc1ccc(S(=O)(=O)N2CCCC(C(=O)NCCCn3ccnc3)C2)cc1OC (stereo unspecified) | 15.5% (inactive) | – |
| Cc1ccc(NC(=O)N2CCC(OC3CCN(S(C)(=O)=O)CC3)CC2)cc1F | 22.8% (inactive) | – |
| CCCc1noc(CSc2nc(-c3ccco3)nc3ccccc23)n1 | -14% (inactive) | – |
| O=C(NC1(c2ccc(Cl)cc2)CCC1)c1cc(Cl)c[nH]1 | 4.6% (inactive) | – |
| O=C(NC1CCN(c2cc(-c3ccc(F)cc3)[nH]n2)C1)c1cc2ccccc2[nH]1 (stereo unspecified) | – | 8.91 µM (active) |
| Cc1cccc(C)c1NC(=O)CSc1nc2c(cc1C#N)CCCC2 | 16.6% (inactive) | – |
| COc1cccc(CN2Cc3nc(-c4cc(F)cc(F)c4)ccc3OCC2=O)c1 | -26.2% [at 86.2 µM] (inactive) | – |
| Cc1cc(OCC(=O)N2CCN(c3ncccn3)CC2)ccc1Cl | -13.2% (inactive) | – |
| Cc1cc(NC(=O)COc2c(CO)cc(F)cc2CO)ccc1Br | -18.6% (inactive) | – |
| Cc1ccc(C)c(-c2cc3c(=O)n(CCNC(=O)Cc4ccsc4)ccn3n2)c1 | 16.8% (inactive) | – |
| Cc1nn2c(c1-c1ccccc1C(C)C)N(C(=O)c1cccc(C#N)c1)CCC2 | 15.3% [at 86.2 µM] (inactive) | – |
| COc1cccc(CC(=O)NC2CCN(c3cc(-c4ccc(F)cc4)[nH]n3)C2)c1 (stereo unspecified) | – | 7.94 µM (active) |
| COC(=O)[C@H](C)NC(=O)C12CC3CC(CC(C3)C1)C2 | 16.7% (inactive) | – |
| O=C(NCc1nnc2n1C(C(=O)NC1CC1)CC2)c1ccncc1 (stereo unspecified) | 1.09% [at 149 µM] (inactive) | – |
| O=C(CSc1nccn1Cc1ccc(Cl)cc1)NCc1ccccc1 | -11.1% (inactive) | – |
| Cc1ccc(S(=O)(=O)N2CCN(C)CC2)cc1C(=O)NC1CCCCC1 | 23.1% (inactive) | – |
| Cc1cccc(CN2CCc3nc(C(=O)Nc4ccc(Cl)cc4)oc3CC2)c1 | – | 31.6 µM (active) |
| C=CCOC/C=C/C#CCN(CC=C)Cc1ccc(OC)cc1OC | 14.3% (inactive) | – |
| Cc1ccccc1CN1Cc2nc(NCc3ccncc3)ccc2OCC1=O | – | 35.5 µM (active) |
| CN1CCN([C@H]2CCN(C(=O)Cc3cccc(O)c3)C[C@H]2CCCO)CC1 | -8.3% (inactive) | – |

| SMILES | activity change, negative = inhibition | Potency |
| --- | --- | --- |
| Cc1c(C(=O)N(Cc2nc3ccccc3c(=O)[nH]2)C(C)C)oc2ccc(Cl)cc12 | -4.06% (inactive) | – |
| CN(CC(=O)Nc1ccc2c(c1)OC1(CCCCC1)O2)Cc1cccs1 | -7.79% (inactive) | – |
| Cc1ccc(F)cc1S(=O)(=O)N1CCC(c2nc3ccccc3s2)CC1 | 2.62% (inactive) | – |
| O=C(Cc1ccccc1Cl)N1CCN(c2ncnc3nc[nH]c23)CC1 | 4.8% (inactive) | – |
| CC1=C[C@@H](CNC(=O)C2CCCCC2)[C@H](C(C)C)C[C@H]1Cc1nc2ccc(F)cc2[nH]1 | -21.6% [at 86.2 µM] (inactive) | – |
| COc1ccc(-c2ccnc3nc(CC(C)C)nn23)c(F)c1 | – | 28.2 µM (active) |
| COCC1CN(C(C)=O)CC12CCN(Cc1ccccc1OC)CC2 (stereo unspecified) | 8.55% (inactive) | – |
| CCCn1c(NC(=O)CCOc2ccccc2)nc2ccccc21 | 8.15% (inactive) | – |
| CC(C)CC(=O)N1CCC(c2noc(-c3cnccn3)n2)C1 (stereo unspecified) | -1.65% (inactive) | – |
| O=C(NCc1ccc(Cl)nc1)c1cn2c(n1)CN(C(=O)c1cccnc1)CC2 | -15.4% [at 115 µM] (inactive) | – |
| CC(C)Nc1ncc(C(=O)NC2CCCN(CCc3ccccc3)C2)cn1 (stereo unspecified) | – | 25.1 µM (active) |
| O=C(N[C@@H]1CN(Cc2cccnc2)C[C@H]1CO)c1cccnc1 | -2.06% (inactive) | – |
| Cc1ccccc1C(=O)NCc1c[nH]c2ncccc12 | -7.61% [at 86.2 µM] (inactive) | – |
| Fc1ccc(Cc2nc3nccc(-c4ccco4)n3n2)cc1 | – | 20 µM (active) |
| CSc1ccc(/C=N/Nc2c(Cl)cc(Cl)cc2Cl)cc1 | -27.6% (inactive) | – |
| Clc1ccccc1C1(c2ccnc(NCCn3cccn3)n2)CCNCC1 | – | 28.2 µM (active) |
| Cn1c(=O)[nH]c(=O)c2c1nc(N1CCNCC1)n2CC(N)=O | -14.6% (inactive) | – |
| CC1CCCN(CC(=O)Nc2cc(Cl)ccc2Oc2ccccc2)C1 (stereo unspecified) | 21.3% (inactive) | – |
| O=C(NCc1cccnc1)c1cnc2ccccc2n1 | -14.4% (inactive) | – |
| O=C(NC1CCCCC1)c1ccc2c(c1)N(Cc1ccc(Cl)cc1)C(=O)c1ccccc1S2=O (stereo unspecified) | -4.14% (inactive) | – |
| c1ccc([C@@H]2CNC[C@H]2COCC2CC2)nc1 | – | 15.8 µM (active) |
| O=C(CCOc1ccc(Cl)cc1)N1CCC(c2nnc3n2CCC3)CC1 | -10.3% (inactive) | – |

| SMILES | activity change, negative = inhibition | Potency |
| --- | --- | --- |
| CCOc1cccc(CC(=O)N2CCc3c([nH]c4ccccc34)C2c2ccc(F)cc2)c1OCC (stereo unspecified) | -19.1% (inactive) | – |
| Oc1ccc(/C=C(/Cl)c2ncc(-c3ccc(F)cc3)o2)cc1 | -3.78% (inactive) | – |
| COc1cccc(CNC(=O)Cn2c(N(C)Cc3ccccc3)nc(C)cc2=O)c1OC | -11.1% (inactive) | – |
| OCc1cccc(-c2cc(C3=CCOCC3)c3cncn3c2)c1 | – | 31.6 µM (active) |
| Cc1ccc2[nH]c(=O)c(COC(=O)c3ccccn3)cc2c1 | -7.73% (inactive) | – |
| O=C(NCCc1c[nH]c2ccc(Cl)cc12)c1ccccc1 | -16.9% (inactive) | – |
| CCCCN(CCCC)c1cccc(-c2cccc(N(CCCC)CCCC)c2)c1 | -27.3% (inactive) | – |
| Cc1nn2c(c1-c1ccccc1N1CCCC1)N(C(=O)c1ccn(C)n1)CCC2 | – | 7.94 µM (active) |
| CCN(CC)C(=O)[C@@H](C)C1CC[C@@]2(C)Cc3sc(N)nc3[C@@H](C)[C@@H]2[C@H]1O (stereo partly specified) | -5.26% [at 86.2 µM] (inactive) | – |
| Cc1cc(N)n(CC(=O)N[C@@H]2COCC[C@@H]2OCc2c(C)noc2C)n1 | -15.9% (inactive) | – |
| COc1ccc(OC)c(NC(=O)c2cc3n(n2)CC(c2ccc(Cl)cc2)OC3)c1 (stereo unspecified) | – | 25.1 µM (active) |
| CN1C[C@@H](NC(=O)c2ccc(C(C)(C)C)cc2)C[C@H]1c1nc(-c2ccc3ccccc3c2)no1 | – | 25.1 µM (active) |
| COc1ccc(CNc2nc3c(c(=O)[nH]c(=O)n3C)n2Cc2ccccc2)cc1 | 13.7% (inactive) | – |
| Cc1ccc(-c2nnc3ccc(-c4ccoc4)nn23)nc1 | – | 31.6 µM (active) |
| Cc1cc(CNC(=O)c2ccc(-c3ccccc3Cl)o2)n(C)n1 | – | 20 µM (active) |
| CC1CCN(C(=O)C[C@@H]2c3nc(NC(=O)c4ccnc(Cl)c4)sc3C[C@@H]3[C@](C)(CO)[C@H](O)CC[C@]32C)CC1 | 2.05% (inactive) | – |
| Cc1nc(CCNS(=O)(=O)c2cccnc2)no1 | -10.3% (inactive) | – |
| O=c1cc(-c2cccnc2)oc2c(-c3ccccc3O)nccc12 | -14.1% [at 86.2 µM] (inactive) | – |
| CC(C)n1nc(C(=O)Nc2ccc(Nc3ccccc3)cc2)c2ccccc2c1=O | 5.18% (inactive) | – |
| COc1ccccc1-n1nc(CC(N)=O)nc1C1CCCCn2nnnc21 (stereo unspecified) | -0.916% (inactive) | – |
| O=C(NCc1ccc(Cl)nc1)c1ccn2cncc2c1 | -8620% [at 86.2 µM] (inactive) | – |
| O=C(NC1CCCN(c2cc(-c3ccccc3)[nH]n2)C1)c1cccc(Cl)c1 (stereo unspecified) | -14.6% (inactive) | – |

| SMILES | activity change, negative = inhibition | Potency |
| --- | --- | --- |
| CNc1ncc(C(=O)N[C@@H]2COCC[C@@H]2OCc2c(C)noc2C)cn1 | – | 28.2 µM (active) |
| O=C(c1nc(-c2cccnc2)c2cnccn12)N1CCN(c2ncccn2)CC1 | -2790% (inactive) | – |
| CCCN1C(=O)NC(CC(=O)N2CCC(O)(c3ccc(C)cn3)CC2)C1=O (stereo unspecified) | -7.99% (inactive) | – |
| Cc1ccsc1-c1[nH]nc2ncc(-c3ccccc3O)nc12 | -14.5% [at 86.2 µM] (inactive) | – |
| CCOC(=O)C(C)Oc1cccn2c(=O)c(-c3cc(C)n(-c4cccc(F)c4)n3)c(C)nc12 (stereo unspecified) | – | 25.1 µM (active) |
| COc1cc(NC(=O)CSc2nnc3ccc(-c4ccncc4)nn23)cc(OC)c1 | -1.83% (inactive) | – |
| CC(C)C(=O)N1CC(=O)Nc2ccc(F)cc2C1c1ccc(F)cc1 (stereo unspecified) | 18.1% (inactive) | – |
| COc1cccc(NC(=O)O[C@@H]2CO[C@H]3[C@@H]2OC[C@@H]3Nc2nccc(-c3cccs3)n2)c1 | – | 15.8 µM (active) |
| CCN1C(=O)C(=O)N(CC(=O)Nc2cc(C)ccc2C)C1=O | 22.3% (inactive) | – |
| COC(=O)c1ccc(/C=C2\CCc3c(C)cc(C)cc3C2=O)cc1 | -17.2% (inactive) | – |
| CC(C)NC(=O)c1ccccc1NC(=O)C(Cl)Cl | -10.1% (inactive) | – |
| Cc1nn2c(c1-c1ccccc1Oc1ccccc1)N(C(=O)C(C)C)CCC2 | -13.8% [at 86.2 µM] (inactive) | – |
| COc1cccc(NC(=O)Nc2cc(-c3nc4ccccc4o3)ccc2OC)c1 | -15% (inactive) | – |
| Cc1cc(C(=O)NCCc2ccc(Cl)cc2)c(C)o1 | -33.8% (inactive) | – |
| COc1ccc(-c2ccnc(-c3nnc(C)n3C3CCN(C)CC3)c2)cc1OC | – | 31.6 µM (active) |
| O=C1NC2(CCN(C(=O)c3ccccc3)C2)COc2ccccc21 (stereo unspecified) | -9.71% [at 86.2 µM] (inactive) | – |
| Cc1ccc(-n2nnnc2SCc2nc3ccsc3c(=O)[nH]2)c(C)c1 | 0.7% (inactive) | – |
| N#Cc1cc2c(nc1N1CCN(C3CCCC3)C(CCO)C1)CCCC2 (stereo unspecified) | – | 28.2 µM (active) |
| CCc1ccc(N/C(N)=N/c2nc(C)cc(C)n2)cc1 | 16.5% (inactive) | – |
| CC(C)Cn1cncc1CNC(=O)c1ccc2nc(-c3ccc(F)cc3)cn2c1 | – | 25.1 µM (active) |
| CC(=O)Nc1cccc(-c2nnc3n2CCCC3)c1 | 11.1% (inactive) | – |
| CCCCC(c1nnnn1CS(=O)(=O)c1ccc(C)cc1)N1CCC(C(N)=O)CC1 (stereo unspecified) | 13.2% (inactive) | – |

| SMILES | activity change, negative = inhibition | Potency |
| --- | --- | --- |
| CNc1ccc(OC2CCN(C(=O)NCCc3ccccc3)CC2)nc1 | – | 28.2 µM (active) |
| Brc1ccc(-c2noc(-c3ccccc3)n2)o1 | -21.5% (inactive) | – |
| O=C(O)CCC(=O)NC1CC2(CCN(C(=O)c3ccccc3)CC2)c2ccccc21 (stereo unspecified) | 9.24% [at 115 µM] (inactive) | – |
| NC(=O)c1ccc(CN(Cc2cccs2)C2CC2)cc1 | -16.1% (inactive) | – |
| O=C(CCc1cccs1)N(CC1CCOC1)C1CC1 (stereo unspecified) | 16.4% (inactive) | – |
| CCCS(=O)(=O)N1CCC(Nc2nccnc2OCC)CC1 | – | 15.8 µM (active) |
| O=C1Cc2c(-c3ccc(F)cc3F)n[nH]c2CN1Cc1ccccc1F | 7.91% [at 86.2 µM] (inactive) | – |
| O=C(COC(=O)CCc1c[nH]c2ccccc12)NC1CC1 | 0.514% (inactive) | – |
| CCN(CC)c1nc2ccccc2nc1C(=O)Nc1ccc(C)cc1C | 8.4% (inactive) | – |
| CN(c1ccccc1)c1cc(=O)c2ccnc(NC3CCOCC3)c2o1 | -2.58% [at 86.2 µM] (inactive) | – |
| COc1cccc(Cn2c(SCc3ccc(C(=O)N4CCCCC4)cc3)nc3ccncc32)c1 | -2.19% (inactive) | – |
| COc1cccc(/C=C2\C=C(c3ccc(C)cc3)OC2=O)c1OC(C)=O | -8.74% (inactive) | – |
| CN(C)[C@@H]1CN(C(=O)c2cccn2C)CC[C@@H]1CO | 12.6% (inactive) | – |
| CCOc1cc(C)c(Cl)cc1S(=O)(=O)N1CCCCC1C (stereo unspecified) | -1.68% (inactive) | – |
| CCN(CC)c1ccc(C(=S)N(C)C)cc1 | -28.5% (inactive) | – |
| CN(C)C[C@@H]1CN(c2ncccn2)C[C@H]1NC(=O)CCc1ccccc1 | – | 28.2 µM (active) |
| CNC(=O)[C@@H]1CN(C(=O)c2n[nH]c3ccccc23)C[C@H]1COC | -15.7% (inactive) | – |
| CCc1c(C)sc(NC(=O)C(CC)CC)c1C#N | -13.5% (inactive) | – |
